Bioassay records (PubChem BioAssay)
Efflux pump mplx = blocks antifungal efflux pumps in multiplex yeast assay; S. cerevisiae Candida pump triplex, Nile Red efflux; inhibition, % at 10 µM; 330,000 tested, 0.44% active;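 active means plate passing quality check with inhibition over a set limit, or well fluorescence over plate mean plus 4 SD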;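 further: Nile Red retained in pooled yeast measured as flow cytometry median fluorescence; 0% = buffer negative control and 100% = Enniatin B positive control; higher means more Nile Red kept so more efflux inhibition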
Rtt109 HAT inh = C. albicans Rtt109 histone acetyltransferase inhibition; purified Rtt109/Vps75, ThioGlo CoA-SH fluorescence, 4 h; inhibition, % at 34.9 µM; 330,000 tested, 0.16% active;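 active means inhibition of at least 50% in every replicate; inconclusive means best replicate reaches 50% inhibition but some replicates fall short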
Rce1 inh = yeast Ras-converting enzyme inhibition; Q03530; yeast membranes, quenched prenylated peptide cleavage fluorescence; calls only; 290,000 tested, 0.27% active;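 active means fall in fluorescence gain of 50% or more versus controls, with final raw signal at or below 3038400; inconclusive means same 50% fall but final raw signal above 3038400; inactive means fall in fluorescence gain under 50%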;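 further: plate controls were neutral control wells for no effect and wells lacking membranes for full effect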
ALR H2O2 inh = blocks human ALR sulfhydryl oxidase activity. P55789. purified ALR, DTT oxidation, H2O2 HRP-luminol luminescence. inhibition, % (no concentration beside the values). 290,000 tested, 3.8% active;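 active means mean replicate inhibition above about 79%, with every replicate also reaching it, limit read from the data; inconclusive means only one of the two criteria met; inactive means mean below limit and not every replicate reaching it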
GRK2 inh = human GRK2 inhibition via aptamer displacement; inhibition of aptamer binding, % at 10 µM; 330,000 tested, 0.59% active; bead flow cytometry, FAM-aptamer displacement from GRK2;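 active means inhibition of aptamer binding above 40%, roughly 3 SD of noise, on plates passing a quality check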;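 further: median bead fluorescence of bound FAM aptamer so fluorescent compounds give negative values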
HDAC3 inhib = inhibitors of human histone deacetylase 3. 320,000 tested, 0.15% active. O15379. inhibition, % at 8.3 µM. recombinant HDAC3, fluorogenic peptide/trypsin coupled, fluorescence; in the data active means inhibition above about 26%, passing the limit was not always enough; inconclusive means no clear call, values can overlap the other calls
Target sequence (O15379 whole entry, looked up): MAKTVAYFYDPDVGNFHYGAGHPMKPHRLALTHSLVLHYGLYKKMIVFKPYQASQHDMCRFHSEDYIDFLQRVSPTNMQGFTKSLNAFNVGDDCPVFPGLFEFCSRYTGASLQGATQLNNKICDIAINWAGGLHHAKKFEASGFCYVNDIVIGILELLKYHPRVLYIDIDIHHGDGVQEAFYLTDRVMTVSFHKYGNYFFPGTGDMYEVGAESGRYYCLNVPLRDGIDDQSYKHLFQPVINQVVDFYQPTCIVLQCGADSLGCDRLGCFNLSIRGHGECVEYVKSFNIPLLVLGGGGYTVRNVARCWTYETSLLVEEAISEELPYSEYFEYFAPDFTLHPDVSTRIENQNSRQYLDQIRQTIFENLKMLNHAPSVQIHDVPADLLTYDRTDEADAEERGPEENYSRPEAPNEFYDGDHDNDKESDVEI
The depositor's hits bear a star; i = inactive; ? = inconclusive; . = no result shown; + = active, no number. Shown are actives, neighbours in structure and some others; about 4.5% of the full set was active somewhere.

SMILES	Efflux pump mplx	Rtt109 HAT inh	Rce1 inh	ALR H2O2 inh	GRK2 inh	HDAC3 inhib
Cc1cnc(=O)[nH]c1SCC(=O)Nc1nccs1	0	0	i	97*	0	6
CCN(C(=O)COC(=O)/C=C/c1ccco1)C1CCCCC1	0	4	.	45	49*	5
COc1ccccc1NC(=O)CSc1nc(SC)ns1	0	-4	i	85*	0	5
COc1ccc2c(c1)CC(C)C/C2=N\NC(=O)c1ccco1 (stereo not drawn)	0	1	i	-3	3	2
O=C(O)CN1C(=O)/C(=C\c2cc(Br)ccc2OCc2ccc(Cl)cc2)SC1=S	0	2	i	98*	2	3
CCCCC(=O)Nc1ccnc(-c2cccnc2)n1	0	-2	i	85*	0	9
CC(=O)C(Sc1nccc(-c2cccs2)n1)C(C)=O	0	-7	i	98*	0	-2
COc1ccc(OC)c(Cc2nnc(CCC(=O)NCc3ccsc3)o2)c1	0	-9	.	17	0	-7
c1ccc(-c2cc3c(N4CCOCC4)ncnc3s2)cc1	0	7	i	97*	1	-6
CCc1c(C)nc(N2CCN(c3cccc(OC)c3)CC2)[nH]c1=O	0	6	i	98*	2	6
Cc1cc(C)c(S(=O)(=O)/N=C2/C=C(Sc3ncn[nH]3)C(=O)c3ccccc32)cc1C	0	1	.	-68	6	40*
O=C(CCC(=O)N1CCN(c2cccc(Cl)c2)CC1)N1CCN(c2ccccc2)CC1	0	12	i	98*	1	0
COC(=O)CSc1n[nH]c(=S)s1	0	.	i	30	1	10
COc1cc(/C=N/Nc2nc(N3CCCCC3)nc(N3CCCCC3)n2)ccc1OC(=O)c1ccco1	0	.	i	-1	0	-7
Oc1ccc(/C=N/Nc2cc(N3CCOCC3)nc(N3CCOCC3)n2)cc1O	0	12	i	99*	0	10
O=C(Nc1cccnc1)c1cn(-c2ccccc2)nc1-c1cccs1	0	.	i	7	0	13
O=C(NC(=S)NNC(=O)c1ccccc1O)c1cccc([N+](=O)[O-])c1	0	-7	i	.	6	-2
Cc1cccc(C)c1NC(=O)c1nc(S(=O)(=O)Cc2ccccc2)ncc1Cl	0	?	i	97*	0	.
Cc1cccn2c(=O)c3cc(C(=O)NC4CCCC4)sc3nc12	0	7	i	36	6	-58
Cc1oc(-c2ccccc2Cl)nc1CSCC(=O)NC1CC1	0	-18	i	98*	0	5
Cc1c(N2C(=O)c3ccc(Br)cc3C2=O)c(=O)n(-c2ccccc2)n1C	0	-13	i	0	1	1
CC(=O)N1CCN(c2ccc(NCc3ccccc3)cc2)CC1	0	6	i	99*	1	13
Cc1cc(C)c(-c2c(O)c3cccnc3n(C)c2=O)c(C)c1	0	.	i	-4	5	-1
O=c1[nH]c2c(c(=O)[nH]1)OCN(Cc1ccccc1)C2	.	-5	.	.	.	.
CC(=O)Nc1ccc(S(=O)(=O)Nc2nc3ccccc3nc2Nc2ccc(O)c(C(=O)O)c2)cc1	0	36	i	99*	11	2
SMILES	Efflux pump mplx	Rtt109 HAT inh	Rce1 inh	ALR H2O2 inh	GRK2 inh	HDAC3 inhib
O=C(CCN1CCc2ccccc2C(c2ccccc2)C1)c1ccc2c(c1)OCCO2 (stereo not drawn)	0	14	i	97*	1	7
C/C(=N\Nc1ccc2nncn2n1)c1cccs1	0	-5	i	26	1	2
COc1ccc(-n2c(Cc3cccs3)nnc2SCC(=O)Nc2ccc3c(c2)OCCO3)cc1	0	26	i	0	11	-8
CN(Cc1nc(-c2ccccc2)no1)C1CCOCC1	0	1	i	.	0	-3
COCC(C)N1CCC(n2nccc2NC(=O)CCCc2ccccc2)CC1 (stereo not drawn)	0	-10	i	7	0	-3
CSCCC(NS(=O)(=O)c1ccc(C)c(C(=O)O)c1)C(=O)O (stereo not drawn)	0	0	i	-3	15	1
CCN(C(=O)COC(=O)C1CCN(S(=O)(=O)c2c(Cl)cccc2Cl)CC1)C1CCCCC1	0	4	.	-2	0	-3
O=C(NNC(=S)Nc1ccccc1)Nc1ccccc1	0	-6	i	46	2	-2
